About 14,000 (4.5%) of roughly 310,000 compounds showed an effect of 50% or more. The effect is printed as a negative number. The entries come from a sample that favours strong results as a whole.
target: human ether-à-go-go-related gene (hERG) potassium channel (human, UniProt Q12809); assay: primary screen, population patch clamp on CHO cells stably expressing hERG; higher = less effect of the substance
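Also: peak tail current of the secondary pulse compared with the same well before compound.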

Sequence of human ether-à-go-go-related gene (hERG) potassium channel (Q12809 whole entry, looked up): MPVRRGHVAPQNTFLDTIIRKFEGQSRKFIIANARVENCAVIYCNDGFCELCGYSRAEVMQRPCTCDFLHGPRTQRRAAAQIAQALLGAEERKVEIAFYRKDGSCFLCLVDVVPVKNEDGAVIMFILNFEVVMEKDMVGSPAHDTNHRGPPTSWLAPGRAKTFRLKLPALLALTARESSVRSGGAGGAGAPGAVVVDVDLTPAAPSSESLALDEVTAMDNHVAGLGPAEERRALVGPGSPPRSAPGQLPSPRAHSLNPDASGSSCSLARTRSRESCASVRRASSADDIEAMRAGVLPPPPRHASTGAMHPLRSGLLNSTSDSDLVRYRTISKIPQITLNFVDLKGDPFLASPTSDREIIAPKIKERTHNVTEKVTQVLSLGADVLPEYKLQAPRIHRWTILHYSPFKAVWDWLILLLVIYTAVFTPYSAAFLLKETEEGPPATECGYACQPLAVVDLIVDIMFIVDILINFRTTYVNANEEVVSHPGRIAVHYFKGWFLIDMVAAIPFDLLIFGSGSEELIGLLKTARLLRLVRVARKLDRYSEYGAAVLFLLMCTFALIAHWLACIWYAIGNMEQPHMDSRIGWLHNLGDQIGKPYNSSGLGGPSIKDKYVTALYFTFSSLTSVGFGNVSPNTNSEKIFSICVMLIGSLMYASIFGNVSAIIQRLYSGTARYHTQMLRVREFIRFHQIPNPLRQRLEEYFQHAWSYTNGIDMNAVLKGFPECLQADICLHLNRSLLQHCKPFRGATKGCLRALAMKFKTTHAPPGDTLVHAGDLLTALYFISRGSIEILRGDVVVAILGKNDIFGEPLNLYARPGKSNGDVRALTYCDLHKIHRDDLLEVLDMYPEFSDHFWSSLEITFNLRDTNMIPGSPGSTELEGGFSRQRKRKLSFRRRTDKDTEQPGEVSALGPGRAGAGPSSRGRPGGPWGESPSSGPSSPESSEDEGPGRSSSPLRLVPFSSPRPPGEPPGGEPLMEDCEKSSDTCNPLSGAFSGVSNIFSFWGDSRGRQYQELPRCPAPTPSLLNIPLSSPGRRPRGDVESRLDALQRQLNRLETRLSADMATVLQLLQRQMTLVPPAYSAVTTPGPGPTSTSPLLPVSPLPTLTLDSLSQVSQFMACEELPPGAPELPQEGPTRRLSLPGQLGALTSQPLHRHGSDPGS

Q: With `Cc1ccc(S(=O)(=O)N2CCCC(C(=O)N(Cc3cccs3)C3CC3)C2)cc1` (stereo not drawn) as the compound, how does the “hERG current change (%, negative = inhibition) at 10uM” value read?
A: The value was -67.7%.

Q: With `CCN(CC)CCNC(=O)c1ccc(NC(=O)c2cn(-c3ccccc3)nc2-c2cccs2)cc1` as the compound, how does the “hERG current change (%, negative = inhibition) at 10uM” value read?
A: Its value is -32.7%.

Q: Which “hERG current change (%, negative = inhibition) at 10uM” value does the source give for `COc1ccc(/C=N/NC(=O)c2cc(-c3ccccc3OC(C)C)nc3ccccc23)cc1CN1CCOCC1` here?
A: The value was -4.54%.

Q: `CCOc1cc(CNCCCN2CCOCC2)cc(Br)c1OCc1ccccc1Cl.Cl` was tested. Which “hERG current change (%, negative = inhibition) at 10uM” value did it give?
A: The value was -64.9%.

Q: Which “hERG current change (%, negative = inhibition) at 10uM” value does the source give for `COCCNC(=O)CSc1cc(=O)n(C)c2cc(Cl)ccc12` here?
A: Its value is 2.04%.

Q: How did the “hERG current change (%, negative = inhibition) at 10uM” value turn out when `CCN(CC(=O)NCc1ccc(F)cc1)C(=O)CN1CCN(c2cc(Cl)ccc2C)CC1` was run?
A: The value was -73.1%.

Q: `Cc1[nH]n(-c2ccc([N+](=O)[O-])cc2)c(=O)c1C=NCCc1c[nH]c2ccccc12` was tested. Which “hERG current change (%, negative = inhibition) at 10uM” value did it give?
A: The value was 13.2%.

Q: Which “hERG current change (%, negative = inhibition) at 10uM” value does the source give for `Cc1c(Cl)cccc1NC(=O)Nc1ccn(C)n1` here?
A: The value was 5.52%.

Q: For `CCOC(=O)N1CCN(C(=O)CSc2nnc(COc3ccc(Cl)cc3)o2)CC1`, which “hERG current change (%, negative = inhibition) at 10uM” value is on record?
A: Its value is -37.8%.

Q: `CCCCOCCCn1c(N)c(C(=O)OCCOC)c2nc3ccccc3nc21` was tested. Which “hERG current change (%, negative = inhibition) at 10uM” value did it give?
A: Its value is -32.9%.

Q: Which “hERG current change (%, negative = inhibition) at 10uM” value does the source give for `O=C(NC(Cc1ccccc1)C(=O)O)/C(=C\c1cccc([N+](=O)[O-])c1)NC(=O)c1ccco1` (stereo not drawn) here?
A: Its value is 28.4%.

Q: How did the “hERG current change (%, negative = inhibition) at 10uM” value turn out when `C=CCOc1ccccc1CN1CCC(Cc2ccccc2)CC1` was run?
A: Its value is -70.3%.

Q: How did the “hERG current change (%, negative = inhibition) at 10uM” value turn out when `CN1C(C(=O)N2CCc3ccccc3C2)=CC(c2ccc(F)cc2)=NS1(=O)=O` was run?
A: The value was -3.37%.

Q: How did the “hERG current change (%, negative = inhibition) at 10uM” value turn out when `COc1ccc(C)cc1NC(=O)C(OC(=O)c1ccc(Cl)c(S(=O)(=O)N(C)c2ccccc2)c1)c1ccccc1` (stereo not drawn) was run?
A: The value was -0.711%.

Q: For `COc1cc(OC)c(-c2nc3cnccc3n2C)cc1OC`, which “hERG current change (%, negative = inhibition) at 10uM” value is on record?
A: The value was 6.5%.

Q: With `CCOC(=O)C1C(=O)NC(c2ccccc2)=NC1c1ccc(O)c(OC)c1` (stereo not drawn) as the compound, how does the “hERG current change (%, negative = inhibition) at 10uM” value read?
A: Its value is 9.11%.

Q: How did the “hERG current change (%, negative = inhibition) at 10uM” value turn out when `Cc1c[n+]([O-])n(-c2ccc(C(=O)O)cc2)n1` was run?
A: Its value is 0.473%.

Q: Which “hERG current change (%, negative = inhibition) at 10uM” value does the source give for `Cc1ccccc1NC(=O)CSc1ccc2nnc(-c3ccccn3)n2n1` here?
A: The value was -23.8%.

Q: Which “hERG current change (%, negative = inhibition) at 10uM” value does the source give for `CCOc1ccc(CCNC(=O)CCS(=O)(=O)c2ccc(Br)cc2)cc1OCC` here?
A: The value was 13.8%.

Q: Which “hERG current change (%, negative = inhibition) at 10uM” value does the source give for `Cl.O=C(c1ccco1)N1CCN(CCCCOc2ccc(F)cc2)CC1` here?
A: Its value is -74.4%.

Q: Which “hERG current change (%, negative = inhibition) at 10uM” value does the source give for `Cc1ccc(-c2cc(C(=O)N3CCOCC3)c3cc(C)ccc3n2)cc1` here?
A: The value was -4.82%.

Q: With `COC(=O)c1sc(NC(=O)COc2ccc(OC)cc2)nc1C` as the compound, how does the “hERG current change (%, negative = inhibition) at 10uM” value read?
A: Its value is 6.37%.

Q: With `CCN(CC)CCNC(=S)Nc1ccc2nc3n(c(=O)c2c1)CCCCC3` as the compound, how does the “hERG current change (%, negative = inhibition) at 10uM” value read?
A: The value was 0.152%.

Q: How did the “hERG current change (%, negative = inhibition) at 10uM” value turn out when `CCCCCCn1nc(C(=O)N(CC(C)C)c2c(N)n(CCCC)c(=O)[nH]c2=O)c2ccccc2c1=O` was run?
A: Its value is -51.9%.

Q: `Cc1ccc(CNC(=O)c2cc(S(=O)(=O)N3CCOCC3)cn2C)cc1` was tested. Which “hERG current change (%, negative = inhibition) at 10uM” value did it give?
A: Its value is -12.5%.

Q: How did the “hERG current change (%, negative = inhibition) at 10uM” value turn out when `Cc1cccc(C(=O)N2CCCC(N3CCN(c4cccc(Cl)c4)CC3)C2)n1` (stereo not drawn) was run?
A: Its value is -17.5%.

Q: How did the “hERG current change (%, negative = inhibition) at 10uM” value turn out when `CC(C)N(C(=O)Cn1c(SCC(=O)NCc2ccc3c(c2)OCO3)nc2ccccc21)C(C)C` was run?
A: The value was -34.1%.

Q: How did the “hERG current change (%, negative = inhibition) at 10uM” value turn out when `Clc1ccc2c(NNc3ccccc3Cl)ccnc2c1` was run?
A: The value was 7.9%.

Q: Which “hERG current change (%, negative = inhibition) at 10uM” value does the source give for `O=C(Nc1c(C(=O)N2CCOCC2)oc2ccccc12)c1cccc([N+](=O)[O-])c1` here?
A: The value was -20.2%.

Q: `O=C(COC(=O)C1CCN(c2ccc(C(F)(F)F)cn2)CC1)Nc1ccc(F)cc1[N+](=O)[O-]` was tested. Which “hERG current change (%, negative = inhibition) at 10uM” value did it give?
A: The value was 13%.

Q: For `Cc1ccc(CCNC(=O)C23CN(Cc4ccccc4)CC2C(c2ccc([N+](=O)[O-])cc2)=NO3)cc1` (stereo not drawn), which “hERG current change (%, negative = inhibition) at 10uM” value is on record?
A: The value was -24%.

Q: `O=C1CC2(CCN(C(=O)c3cccc(F)c3)CC2)Oc2ccccc21` was tested. Which “hERG current change (%, negative = inhibition) at 10uM” value did it give?
A: Its value is -75.1%.

Q: `Cc1cccc(C)c1NC(=O)C1CCCN1S(=O)(=O)c1ccccc1` (stereo not drawn) was tested. Which “hERG current change (%, negative = inhibition) at 10uM” value did it give?
A: The value was 4.4%.

Q: For `CCc1cccc(C)c1N(C(=O)Cn1c(CO)nc2ccccc21)C(C)COC` (stereo not drawn), which “hERG current change (%, negative = inhibition) at 10uM” value is on record?
A: The value was -5.89%.

Q: For `N=c1c2c3c(sc2ncn1CCCO)CCCC3`, which “hERG current change (%, negative = inhibition) at 10uM” value is on record?
A: The value was -19.5%.

Q: How did the “hERG current change (%, negative = inhibition) at 10uM” value turn out when `CCOc1ccc(NC(=O)CN(C)C(=O)/C=C/c2ccco2)cc1OCC` was run?
A: Its value is -61.2%.

Q: Which “hERG current change (%, negative = inhibition) at 10uM” value does the source give for `COc1ccc(C(=O)N(C)C2CCCCC2)cc1S(=O)(=O)N1CCOCC1` here?
A: Its value is -3.28%.

Q: Which “hERG current change (%, negative = inhibition) at 10uM” value does the source give for `Cc1ccc2nc(-c3ccncc3)cc(C(=O)Nc3ccc4c(c3)OCCO4)c2c1` here?
A: Its value is 3.46%.

Q: With `Cc1ccc(S(=O)(=O)NCC(=O)N(CC(=O)NCC2CCCO2)Cc2ccc(Cl)cc2)cc1` (stereo not drawn) as the compound, how does the “hERG current change (%, negative = inhibition) at 10uM” value read?
A: The value was -11%.

Q: Which “hERG current change (%, negative = inhibition) at 10uM” value does the source give for `Cc1ccc2c(c1)c(N=NC(N)=S)c(O)n2Cc1ccccc1` here?
A: The value was -1.71%.

Q: Which “hERG current change (%, negative = inhibition) at 10uM” value does the source give for `Cc1ccc2c(c1)C(c1ccccc1)N(C(=O)c1cc3ccccc3oc1=O)CC(=O)N2` (stereo not drawn) here?
A: The value was -65.1%.

Q: For `CCOC(=O)c1ccc(NC(=O)N(CC)CC)cc1`, which “hERG current change (%, negative = inhibition) at 10uM” value is on record?
A: The value was 4.46%.

Q: `Cc1noc(C)c1COC(=O)Cc1ccc(Cl)cc1` was tested. Which “hERG current change (%, negative = inhibition) at 10uM” value did it give?
A: Its value is -5.13%.

Q: With `CCc1ccc(NC(=O)CNC(=O)[C@@H]2Cc3ccccc3CN2)cc1` as the compound, how does the “hERG current change (%, negative = inhibition) at 10uM” value read?
A: The value was -19.9%.

Q: How did the “hERG current change (%, negative = inhibition) at 10uM” value turn out when `Cc1c(C(=O)NCc2cccnc2)sc2nc(-c3ccc(F)cc3)cn12` was run?
A: Its value is -40.4%.

Q: How did the “hERG current change (%, negative = inhibition) at 10uM” value turn out when `Cc1cc(NC(=O)CSc2nnc(C3CC3)n2Cc2ccccc2)no1` was run?
A: The value was -8.63%.

Q: `Cc1nn(CC(=O)NCCCN2CCN(Cc3ccccc3)CC2)c(=O)c2cc(-c3ccccc3)nn12` was tested. Which “hERG current change (%, negative = inhibition) at 10uM” value did it give?
A: The value was -70.1%.

Q: `COc1ccc(C2NC(=O)Cc3cc(OC)c(OC)cc32)cc1OC` (stereo not drawn) was tested. Which “hERG current change (%, negative = inhibition) at 10uM” value did it give?
A: The value was 5.46%.

Q: With `CCc1cc(C(c2ccccn2)N2CCN(C)CC2)c(NC(=O)c2ccccc2)s1` (stereo not drawn) as the compound, how does the “hERG current change (%, negative = inhibition) at 10uM” value read?
A: The value was -59.1%.

Q: How did the “hERG current change (%, negative = inhibition) at 10uM” value turn out when `CC(=O)Nc1ccc(NC(=O)CSc2nnnn2C2CCCCC2)cc1` was run?
A: The value was -8.79%.

Q: Which “hERG current change (%, negative = inhibition) at 10uM” value does the source give for `COc1ccc(-c2noc(COc3ccc(Cl)c(C)c3)n2)cc1` here?
A: The value was 2.81%.

Q: `CC1CCN(S(=O)(=O)c2ccc(NC(=O)CN3CCCCCC3)cc2)CC1` was tested. Which “hERG current change (%, negative = inhibition) at 10uM” value did it give?
A: The value was -31.2%.

Q: With `O=C(c1ccccn1)N1N=C2/C(=C/c3ccc(F)cc3)CCCC2C1c1ccc(F)cc1` (stereo not drawn) as the compound, how does the “hERG current change (%, negative = inhibition) at 10uM” value read?
A: Its value is -54.3%.

Q: `O=C(N[C@@H]1C[C@H]2CC[C@@H]1C2)c1ccco1` was tested. Which “hERG current change (%, negative = inhibition) at 10uM” value did it give?
A: The value was 4.88%.

Q: For `CCN1CCN(S(=O)(=O)c2ccc(Cl)c(C(=O)N(C)Cc3cccs3)c2)CC1`, which “hERG current change (%, negative = inhibition) at 10uM” value is on record?
A: Its value is -14.6%.

Q: With `CCn1c(SCC(=O)N/N=C/C=C/c2ccco2)nnc1-c1ccccc1` as the compound, how does the “hERG current change (%, negative = inhibition) at 10uM” value read?
A: Its value is -34.7%.

Q: With `Cc1ccc(C(=O)Nc2cccc(C(F)(F)F)c2)cc1NC(=O)c1ccno1` as the compound, how does the “hERG current change (%, negative = inhibition) at 10uM” value read?
A: Its value is -67%.
